Assay results reported in PubChem BioAssay (NCI).
This is part of a sample that, as a whole, favours compounds with a hit. Of some 83,000 tested, about 20% had one in any assay.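 Growth was measured after 48 h exposure to one concentration of compound in 96-well plates. Values under 10 count as active.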 A number with no mark means an inactive call. Calls of active or inactive are those of the source.

What follows are molecules tested on MDA-MB-468 breast (assay: NCI-60 one-dose screen, 48 h (100 = growth as untreated, 0 = no growth, -100 = all killed)). Conditions: 10 µM unless noted.

SMILES	growth
Brc1ccc(Nc2csc(-c3ccccn3)n2)cc1	97.5%
COc1cccc(C(=O)NNC(=O)c2cccc3ccccc23)c1	111%
Cc1ccc(C(CC(=O)O)c2c(C)[nH][nH]c2=O)cc1 (stereo unspecified)	101%
Cc1cc(C(C)(CC(C)C)c2ccc(O)c(C)c2)ccc1O	103%
CCCCc1n(Cc2ccc3ccccc3c2)c2ccccc2[n+]1Cc1ccc2ccccc2c1	-78.1% (active)
Cc1cc(C)c(C=O)c(C)c1	94.1%
N#Cc1c(-c2ccc(F)cc2)cc(-c2c[nH]c3ccccc23)nc1-c1c[nH]c2ccccc12	99.3%
O=C1CC(c2ccc(Cl)cc2)c2ncn(-c3cccc(Cl)c3)c2N1 (stereo unspecified)	41.3%
CCCCCCCCCCCCOc1ccccc1C=O	91.3%
COc1cc(C(=O)/C=C/c2ccc(OCCCCCC[P+](c3ccccc3)(c3ccccc3)c3ccccc3)cc2)cc(OC)c1OC	-58.6% (active)
Fc1cc(F)cc(C(c2c[nH]c3ccccc23)c2c[nH]c3ccccc23)c1	111%
COc1ccc2c(c1)CCCN2c1c2ccccc2nc2ccccc12	-3.81% (active)
Cc1cccc(C)c1N1C(c2ccccc2)=NNC12C=CC(=O)c1c(O)cccc12 (stereo unspecified)	85.1%
O=C(Nc1nc(-c2ccc(Cl)cc2)cs1)c1cc(-c2ccc(Br)cc2)nc2ccc(Cl)cc12	98.7%
Cc1[nH]n(C(=O)c2ccncc2)c(=O)c1N=Nc1ccc(F)c(Cl)c1	110%
NC(N)=Nc1nc2ccccc2o1	106%
O=C(Nc1cccc(-n2cc(-c3ccncc3)c(-c3ccc(Cl)c(O)c3)n2)c1)Nc1cc(C(F)(F)F)cc(C(F)(F)F)c1	-23.9% (active)
Nc1nc(Cl)c2ncn(Cc3cc4c(cc3I)OCO4)c2n1	7.98% (active)
COC1=CC(c2ccc[nH]2)=N/C1=C\c1[nH]c(C)c(CCCn2cc(CCCCCCCCC[C@@H]3Cc4cc(O)ccc4C4CC[C@]5(C)[C@@H](O)CC[C@H]5C43)nn2)c1C (stereo partly specified)	30.1%
Cc1nc2cc(-n3c(-c4ccc(F)cc4)nc4ccccc4c3=O)ccc2n1Cc1ccccc1	15.2%
O=Cc1ccccc1C(=O)O	-6.83% (active)
CCCC(=O)CC(=O)c1ccccc1	97.5%
CNc1ccc(Br)cc1-c1n[nH]c(=O)[nH]c1=O	120%
O=C1N=c2ccccc2=C1c1sc(=Nc2ccccc2)n(Nc2ccccc2)c1O	123%
CC(C)CCC[C@@H](C)[C@H]1CC[C@H]2[C@@H]3CC=C4N(c5ccccc5)C(=O)CC[C@]4(C)[C@H]3CC[C@]12C	96.4%
Cc1[nH]c(-c2nc3ccccc3[nH]2)c(C)c1C(=O)NNc1ccc(Cl)cc1	84.8%
